# Results as given in paper PMC7862700, “An all-to-all approach to the identification of sequence-specific readers for epigenetic DNA modifications on cytosine”.
# What was measured:
# Test in all cases: DAPPL (digital affinity profiling via proximity ligation, sequencing); 10 mM Tris-HCl pH 7.5, 50 mM NaCl, 1 mM DTT, 4% glycerol, room temperature, 30 min; GST-TFs on glutathione beads, 16-mer random dsDNA library, 0.1% formaldehyde crosslink after washing; high values mean tight binding
# [1] = molecular target: T1, FLI1 (Homo sapiens, UniProt Q01543 1-452); settings: protein: recombinant; tags: N-terminal GST; dsDNA, one strand shown
# T1 sequence: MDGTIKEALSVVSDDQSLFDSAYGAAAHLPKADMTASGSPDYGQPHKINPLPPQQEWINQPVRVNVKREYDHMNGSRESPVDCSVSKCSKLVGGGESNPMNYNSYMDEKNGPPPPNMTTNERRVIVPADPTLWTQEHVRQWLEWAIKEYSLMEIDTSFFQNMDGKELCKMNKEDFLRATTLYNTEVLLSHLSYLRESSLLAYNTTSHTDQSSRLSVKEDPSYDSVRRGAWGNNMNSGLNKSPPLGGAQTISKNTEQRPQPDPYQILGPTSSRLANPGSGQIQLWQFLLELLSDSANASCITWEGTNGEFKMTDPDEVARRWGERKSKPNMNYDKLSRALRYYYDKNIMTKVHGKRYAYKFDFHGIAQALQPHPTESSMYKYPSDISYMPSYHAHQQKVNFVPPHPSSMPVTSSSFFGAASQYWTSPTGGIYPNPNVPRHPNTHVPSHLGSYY
# Method in brief: (§1)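 Human transcription factors fused to GST were expressed in yeast, captured on glutathione beads, given DNA barcodes and pooled with a GST-only negative control. Pools were incubated with 200 nmole of a 16-mer random double-stranded DNA library in Tris/NaCl/DTT/glycerol buffer at room temperature for 30 min. They were then washed, crosslinked with 0.1% formaldehyde, proximity-ligated (BsaI/T4 ligase, 1 h, 37 °C), PCR-amplified and sequenced on an Illumina NextSeq500. Binding signal is each 6-mer's read frequency for a factor divided by its frequency for the GST control.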
# [2] = molecular target: T2, ELK1 (Homo sapiens, UniProt P19419 1-428); settings: protein: recombinant; tags: N-terminal GST; dsDNA, one strand shown
# T2 sequence: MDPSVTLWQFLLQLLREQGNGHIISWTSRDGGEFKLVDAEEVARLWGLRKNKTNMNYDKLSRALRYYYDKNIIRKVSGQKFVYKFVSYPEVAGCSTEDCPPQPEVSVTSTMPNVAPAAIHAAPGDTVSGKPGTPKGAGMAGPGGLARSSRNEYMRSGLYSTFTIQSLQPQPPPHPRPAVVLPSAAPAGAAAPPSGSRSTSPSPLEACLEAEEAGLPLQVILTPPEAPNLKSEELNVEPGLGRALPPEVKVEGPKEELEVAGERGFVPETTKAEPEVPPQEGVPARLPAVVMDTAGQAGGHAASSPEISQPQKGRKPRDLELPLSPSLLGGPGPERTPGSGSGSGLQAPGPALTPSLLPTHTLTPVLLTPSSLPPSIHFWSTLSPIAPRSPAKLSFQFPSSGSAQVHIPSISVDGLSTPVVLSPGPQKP
# Method in brief: as §1
# [3] = molecular target: T3, GABPA (Homo sapiens, UniProt Q06546 1-454); settings: protein: recombinant; tags: N-terminal GST; dsDNA, one strand shown
# T3 sequence: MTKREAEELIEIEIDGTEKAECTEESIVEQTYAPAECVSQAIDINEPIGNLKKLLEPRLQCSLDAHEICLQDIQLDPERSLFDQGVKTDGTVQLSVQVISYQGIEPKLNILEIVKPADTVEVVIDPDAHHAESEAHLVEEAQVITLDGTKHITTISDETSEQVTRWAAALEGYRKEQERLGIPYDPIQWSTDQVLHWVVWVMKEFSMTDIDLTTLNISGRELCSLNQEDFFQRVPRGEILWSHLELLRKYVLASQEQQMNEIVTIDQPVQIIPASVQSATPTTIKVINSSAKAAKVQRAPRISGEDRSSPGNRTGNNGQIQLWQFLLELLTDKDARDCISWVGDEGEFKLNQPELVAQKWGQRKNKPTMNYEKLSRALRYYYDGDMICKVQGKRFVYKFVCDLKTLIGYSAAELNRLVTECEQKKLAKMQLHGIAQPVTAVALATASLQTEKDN
# Method in brief: as §1
# [4] = molecular target: T4, ERG (Homo sapiens, UniProt P11308 1-479); settings: protein: recombinant; tags: N-terminal GST; dsDNA, one strand shown
# T4 sequence: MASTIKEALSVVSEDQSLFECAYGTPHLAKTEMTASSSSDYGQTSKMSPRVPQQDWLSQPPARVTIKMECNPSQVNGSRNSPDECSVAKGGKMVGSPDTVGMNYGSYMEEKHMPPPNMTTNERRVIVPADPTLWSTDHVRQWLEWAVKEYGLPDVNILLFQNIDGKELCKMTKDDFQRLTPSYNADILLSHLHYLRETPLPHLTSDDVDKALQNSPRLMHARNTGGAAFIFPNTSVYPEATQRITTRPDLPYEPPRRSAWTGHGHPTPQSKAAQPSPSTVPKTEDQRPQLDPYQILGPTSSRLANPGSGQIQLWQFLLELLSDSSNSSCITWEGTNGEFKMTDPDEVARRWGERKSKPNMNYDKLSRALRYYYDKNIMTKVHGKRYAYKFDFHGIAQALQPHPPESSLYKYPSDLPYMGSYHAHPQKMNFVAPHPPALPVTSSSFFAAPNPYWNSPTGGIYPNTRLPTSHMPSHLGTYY
# Method in brief: as §1
# [5] = molecular target: ELF1 (Homo sapiens, UniProt P32519 1-619); settings: protein: recombinant; tags: N-terminal GST; dsDNA, one strand shown
# Method in brief: as §1
# [6] = molecular target: T5, EHF (Homo sapiens, UniProt Q9NZC4 1-300); settings: protein: recombinant; tags: N-terminal GST; dsDNA, one strand shown
# T5 sequence: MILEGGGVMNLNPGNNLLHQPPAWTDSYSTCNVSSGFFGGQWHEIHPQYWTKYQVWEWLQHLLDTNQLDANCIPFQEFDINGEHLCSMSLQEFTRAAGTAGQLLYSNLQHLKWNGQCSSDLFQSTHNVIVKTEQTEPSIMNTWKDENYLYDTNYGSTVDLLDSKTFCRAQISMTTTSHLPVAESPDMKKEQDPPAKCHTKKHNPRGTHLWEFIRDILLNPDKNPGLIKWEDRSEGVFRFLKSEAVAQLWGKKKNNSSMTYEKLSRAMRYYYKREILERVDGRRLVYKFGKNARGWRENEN
# Method in brief: as §1
# [7] = molecular target: SPI1 (Homo sapiens, UniProt P17947 1-270); settings: protein: recombinant; tags: N-terminal GST; dsDNA, one strand shown
# Method in brief: as §1
# [8] = molecular target: SPIB (Homo sapiens, UniProt Q01892 1-262); settings: protein: recombinant; tags: N-terminal GST; dsDNA, one strand shown
# Method in brief: as §1
# [9] = molecular target: T6, ELK3 (Homo sapiens, UniProt P41970 1-407); settings: protein: recombinant; tags: N-terminal GST; dsDNA, one strand shown
# T6 sequence: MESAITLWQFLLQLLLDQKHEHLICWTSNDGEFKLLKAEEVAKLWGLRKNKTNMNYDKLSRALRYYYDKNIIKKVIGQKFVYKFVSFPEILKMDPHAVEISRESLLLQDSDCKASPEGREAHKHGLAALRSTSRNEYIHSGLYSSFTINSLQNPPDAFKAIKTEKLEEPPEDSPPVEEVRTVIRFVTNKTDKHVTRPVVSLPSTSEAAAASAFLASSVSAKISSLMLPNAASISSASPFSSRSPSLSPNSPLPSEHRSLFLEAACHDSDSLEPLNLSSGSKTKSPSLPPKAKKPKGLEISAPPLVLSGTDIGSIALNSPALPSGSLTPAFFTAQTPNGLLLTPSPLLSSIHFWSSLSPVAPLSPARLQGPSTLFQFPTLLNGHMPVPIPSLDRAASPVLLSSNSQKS
# Method in brief: as §1
# [10] = molecular target: T7, FEV (Homo sapiens, UniProt Q99581 1-238); settings: protein: recombinant; tags: N-terminal GST; dsDNA, one strand shown
# T7 sequence: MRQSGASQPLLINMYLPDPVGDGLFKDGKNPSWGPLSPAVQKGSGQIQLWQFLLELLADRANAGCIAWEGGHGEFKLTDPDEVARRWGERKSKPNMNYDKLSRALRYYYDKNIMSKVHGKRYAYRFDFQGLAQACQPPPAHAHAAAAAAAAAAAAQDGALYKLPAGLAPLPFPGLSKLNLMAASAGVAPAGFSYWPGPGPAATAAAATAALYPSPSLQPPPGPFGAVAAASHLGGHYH
# Method in brief: as §1
# [11] = molecular target: ETV5 (Homo sapiens, UniProt P41161 1-510); settings: protein: recombinant; tags: N-terminal GST; dsDNA, one strand shown
# Method in brief: as §1
# [12] = molecular target: HSF1 (Homo sapiens, UniProt Q00613 1-529); settings: protein: recombinant; tags: N-terminal GST; chain copies: 3; dsDNA, one strand shown
# Method in brief: as §1
# [13] = molecular target: T8, SPIC (Homo sapiens, UniProt Q8N5J4 1-248); settings: protein: recombinant; tags: N-terminal GST; dsDNA, one strand shown
# T8 sequence: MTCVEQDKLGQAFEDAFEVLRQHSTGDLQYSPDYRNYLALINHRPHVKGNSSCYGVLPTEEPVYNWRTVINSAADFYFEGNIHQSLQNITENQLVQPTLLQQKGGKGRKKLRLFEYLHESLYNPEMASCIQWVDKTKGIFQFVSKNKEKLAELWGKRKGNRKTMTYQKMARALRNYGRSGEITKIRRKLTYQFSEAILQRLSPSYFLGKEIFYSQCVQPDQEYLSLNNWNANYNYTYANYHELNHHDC
# Method in brief: as §1
# [14] = molecular target: ELF4 (Homo sapiens, UniProt Q99607 1-663); settings: protein: recombinant; tags: N-terminal GST; dsDNA, one strand shown
# Method in brief: as §1
# [15] = molecular target: T9, ELK4 (Homo sapiens, UniProt P28324-2 1-405); settings: protein: recombinant; tags: N-terminal GST; dsDNA, one strand shown
# T9 sequence: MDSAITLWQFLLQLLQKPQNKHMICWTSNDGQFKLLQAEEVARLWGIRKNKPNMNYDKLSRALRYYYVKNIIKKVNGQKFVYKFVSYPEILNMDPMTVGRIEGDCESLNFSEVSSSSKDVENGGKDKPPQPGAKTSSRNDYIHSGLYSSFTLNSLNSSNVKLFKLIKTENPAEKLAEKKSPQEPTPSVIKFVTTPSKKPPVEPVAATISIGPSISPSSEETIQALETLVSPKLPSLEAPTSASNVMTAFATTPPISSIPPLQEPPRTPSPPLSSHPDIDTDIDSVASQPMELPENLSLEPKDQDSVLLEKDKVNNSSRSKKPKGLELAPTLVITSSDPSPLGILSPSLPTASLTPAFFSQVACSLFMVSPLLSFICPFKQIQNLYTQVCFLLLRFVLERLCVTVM
# Method in brief: as §1
# [16] = molecular target: T10, ETV2 (Homo sapiens, UniProt O00321 1-342); settings: protein: recombinant; tags: N-terminal GST; dsDNA, one strand shown
# T10 sequence: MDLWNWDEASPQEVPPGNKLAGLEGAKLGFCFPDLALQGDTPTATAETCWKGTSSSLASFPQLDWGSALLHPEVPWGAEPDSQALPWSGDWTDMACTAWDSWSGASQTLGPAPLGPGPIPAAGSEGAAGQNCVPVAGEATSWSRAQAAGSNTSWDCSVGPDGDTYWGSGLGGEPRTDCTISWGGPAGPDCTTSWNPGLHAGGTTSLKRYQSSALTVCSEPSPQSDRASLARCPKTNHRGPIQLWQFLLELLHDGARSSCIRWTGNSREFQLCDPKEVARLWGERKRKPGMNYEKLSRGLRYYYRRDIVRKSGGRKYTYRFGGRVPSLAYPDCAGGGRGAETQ
# Method in brief: as §1
# [17] = molecular target: T11, ELF3 (Homo sapiens, UniProt P78545 1-371); settings: protein: recombinant; tags: N-terminal GST; dsDNA, one strand shown
# T11 sequence: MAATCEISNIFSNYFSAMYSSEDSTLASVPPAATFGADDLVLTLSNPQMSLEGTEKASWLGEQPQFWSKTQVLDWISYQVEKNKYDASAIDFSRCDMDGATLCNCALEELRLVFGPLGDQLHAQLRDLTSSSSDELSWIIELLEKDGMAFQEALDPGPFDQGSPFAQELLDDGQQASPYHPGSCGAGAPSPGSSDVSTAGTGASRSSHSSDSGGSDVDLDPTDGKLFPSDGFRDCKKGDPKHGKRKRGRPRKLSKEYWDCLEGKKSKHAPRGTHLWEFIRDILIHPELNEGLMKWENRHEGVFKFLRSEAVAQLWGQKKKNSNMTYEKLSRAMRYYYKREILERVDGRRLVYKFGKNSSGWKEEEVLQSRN
# Method in brief: as §1
# [18] = molecular target: CRX (Homo sapiens, UniProt O43186 1-299); settings: protein: recombinant; tags: N-terminal GST; dsDNA, one strand shown
# Method in brief: as §1
# [19] = molecular target: ETV1 (Homo sapiens, UniProt P50549 1-477); settings: protein: recombinant; tags: N-terminal GST; dsDNA, one strand shown
# Method in brief: as §1
# Sequence of CRX (O43186 whole entry): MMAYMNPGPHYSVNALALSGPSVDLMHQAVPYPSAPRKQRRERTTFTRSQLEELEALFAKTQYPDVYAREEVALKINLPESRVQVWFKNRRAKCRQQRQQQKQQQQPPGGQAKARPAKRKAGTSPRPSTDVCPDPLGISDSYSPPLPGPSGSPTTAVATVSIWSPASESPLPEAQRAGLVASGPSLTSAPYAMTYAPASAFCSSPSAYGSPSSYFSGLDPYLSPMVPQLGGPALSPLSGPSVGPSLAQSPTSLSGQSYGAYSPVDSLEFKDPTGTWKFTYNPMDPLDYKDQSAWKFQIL
# Sequence of ELF1 (P32519 whole entry): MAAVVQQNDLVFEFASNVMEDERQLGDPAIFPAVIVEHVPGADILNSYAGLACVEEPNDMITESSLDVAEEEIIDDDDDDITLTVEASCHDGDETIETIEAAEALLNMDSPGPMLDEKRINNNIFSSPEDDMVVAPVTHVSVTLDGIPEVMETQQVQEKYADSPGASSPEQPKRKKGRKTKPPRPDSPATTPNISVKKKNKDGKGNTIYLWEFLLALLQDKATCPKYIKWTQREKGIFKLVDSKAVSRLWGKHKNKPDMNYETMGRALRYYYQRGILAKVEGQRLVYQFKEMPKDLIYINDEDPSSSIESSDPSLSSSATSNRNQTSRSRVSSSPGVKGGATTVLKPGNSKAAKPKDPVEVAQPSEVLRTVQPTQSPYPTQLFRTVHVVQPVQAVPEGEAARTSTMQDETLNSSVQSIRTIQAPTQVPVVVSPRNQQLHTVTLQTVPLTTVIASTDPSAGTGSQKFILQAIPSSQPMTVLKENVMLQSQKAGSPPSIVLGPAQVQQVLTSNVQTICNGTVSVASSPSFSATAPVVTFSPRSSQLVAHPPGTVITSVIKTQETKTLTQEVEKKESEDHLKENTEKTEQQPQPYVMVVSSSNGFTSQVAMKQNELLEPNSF
# Sequence of ETV5 (P41161 whole entry): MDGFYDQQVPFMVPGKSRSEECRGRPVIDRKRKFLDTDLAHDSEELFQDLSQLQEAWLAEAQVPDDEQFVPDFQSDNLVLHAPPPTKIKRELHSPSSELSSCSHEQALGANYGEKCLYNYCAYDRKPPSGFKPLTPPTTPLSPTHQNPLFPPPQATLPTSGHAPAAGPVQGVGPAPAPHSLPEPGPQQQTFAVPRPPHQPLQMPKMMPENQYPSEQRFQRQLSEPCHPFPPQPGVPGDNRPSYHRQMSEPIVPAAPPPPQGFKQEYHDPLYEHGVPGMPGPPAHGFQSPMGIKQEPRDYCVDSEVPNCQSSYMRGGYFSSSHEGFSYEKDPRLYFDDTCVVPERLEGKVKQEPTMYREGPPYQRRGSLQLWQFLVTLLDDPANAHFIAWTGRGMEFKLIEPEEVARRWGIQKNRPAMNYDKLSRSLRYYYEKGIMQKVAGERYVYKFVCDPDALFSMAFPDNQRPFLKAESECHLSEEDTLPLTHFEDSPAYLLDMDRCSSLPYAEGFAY
# Sequence of HSF1 (Q00613 whole entry): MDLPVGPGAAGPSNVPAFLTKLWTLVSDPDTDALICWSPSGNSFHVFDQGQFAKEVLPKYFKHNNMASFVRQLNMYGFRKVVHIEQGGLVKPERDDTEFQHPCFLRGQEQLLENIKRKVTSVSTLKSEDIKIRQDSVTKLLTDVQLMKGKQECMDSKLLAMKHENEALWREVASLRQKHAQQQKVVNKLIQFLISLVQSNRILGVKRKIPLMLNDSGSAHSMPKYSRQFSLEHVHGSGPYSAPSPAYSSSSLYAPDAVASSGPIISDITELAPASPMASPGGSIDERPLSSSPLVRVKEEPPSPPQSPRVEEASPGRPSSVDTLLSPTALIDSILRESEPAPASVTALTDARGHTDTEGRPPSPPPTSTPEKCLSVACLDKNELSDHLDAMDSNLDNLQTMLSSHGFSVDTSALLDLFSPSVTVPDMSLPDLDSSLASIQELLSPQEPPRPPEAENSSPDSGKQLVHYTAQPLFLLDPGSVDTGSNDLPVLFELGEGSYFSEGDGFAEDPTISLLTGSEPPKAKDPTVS
# Sequence of ETV1 (P50549 whole entry): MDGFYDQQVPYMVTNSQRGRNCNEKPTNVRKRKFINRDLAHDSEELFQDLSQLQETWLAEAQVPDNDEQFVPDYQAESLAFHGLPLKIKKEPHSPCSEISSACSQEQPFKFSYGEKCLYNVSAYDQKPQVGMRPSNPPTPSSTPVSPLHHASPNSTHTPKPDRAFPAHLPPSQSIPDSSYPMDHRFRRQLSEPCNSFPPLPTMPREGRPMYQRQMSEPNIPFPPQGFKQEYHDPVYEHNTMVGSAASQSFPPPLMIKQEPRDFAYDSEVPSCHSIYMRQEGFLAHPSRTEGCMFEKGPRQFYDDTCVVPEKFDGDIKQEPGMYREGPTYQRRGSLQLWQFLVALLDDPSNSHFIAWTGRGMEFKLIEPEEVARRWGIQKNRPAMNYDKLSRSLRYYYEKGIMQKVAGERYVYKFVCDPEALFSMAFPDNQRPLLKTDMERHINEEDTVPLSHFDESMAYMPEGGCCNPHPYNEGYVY
# Sequence of ELF4 (Q99607 whole entry): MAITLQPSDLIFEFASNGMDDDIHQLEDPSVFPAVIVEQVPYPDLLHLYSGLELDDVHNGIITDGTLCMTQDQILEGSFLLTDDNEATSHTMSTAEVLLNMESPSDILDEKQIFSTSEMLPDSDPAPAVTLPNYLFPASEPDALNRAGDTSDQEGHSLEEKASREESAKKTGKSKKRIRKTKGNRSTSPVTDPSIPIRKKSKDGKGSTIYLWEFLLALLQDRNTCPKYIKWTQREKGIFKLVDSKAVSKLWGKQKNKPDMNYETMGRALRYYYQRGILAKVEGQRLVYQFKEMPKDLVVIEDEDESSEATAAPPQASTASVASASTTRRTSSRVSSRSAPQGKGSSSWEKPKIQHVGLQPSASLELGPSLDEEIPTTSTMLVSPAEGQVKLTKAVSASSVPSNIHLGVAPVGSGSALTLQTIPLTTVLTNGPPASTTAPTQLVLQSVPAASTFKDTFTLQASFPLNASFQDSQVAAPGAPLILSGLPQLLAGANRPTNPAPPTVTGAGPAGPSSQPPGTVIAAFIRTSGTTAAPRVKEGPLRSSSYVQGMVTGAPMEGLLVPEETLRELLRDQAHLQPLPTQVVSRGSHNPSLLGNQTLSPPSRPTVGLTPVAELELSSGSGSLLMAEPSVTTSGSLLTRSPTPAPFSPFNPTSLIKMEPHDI
# Sequence of SPIB (Q01892 whole entry): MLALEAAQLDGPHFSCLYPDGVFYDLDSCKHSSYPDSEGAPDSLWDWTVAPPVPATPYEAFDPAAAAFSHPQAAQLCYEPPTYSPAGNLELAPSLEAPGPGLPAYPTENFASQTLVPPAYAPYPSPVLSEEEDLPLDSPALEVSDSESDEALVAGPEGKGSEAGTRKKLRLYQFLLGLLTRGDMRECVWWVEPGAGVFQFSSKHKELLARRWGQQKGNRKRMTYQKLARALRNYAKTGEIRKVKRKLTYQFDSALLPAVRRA
sequence,measurement,setting,value
TCTTCC,binding signal,[1],"2.61 fold enrichment (6-mer frequency, TF over GST control)"
same,binding signal,[2],"2.52 fold enrichment (6-mer frequency, TF over GST control)"
same,binding signal,[3],"2.39 fold enrichment (6-mer frequency, TF over GST control)"
same,binding signal,[4],"2.86 fold enrichment (6-mer frequency, TF over GST control)"
same,binding signal,[5],"2.65 fold enrichment (6-mer frequency, TF over GST control)"
same,binding signal,[6],"2.76 fold enrichment (6-mer frequency, TF over GST control)"
same,binding signal,[7],"2.46 fold enrichment (6-mer frequency, TF over GST control)"
same,binding signal,[8],"2.75 fold enrichment (6-mer frequency, TF over GST control)"
same,binding signal,[9],"2.79 fold enrichment (6-mer frequency, TF over GST control)"
same,binding signal,[10],"2.55 fold enrichment (6-mer frequency, TF over GST control)"
same,binding signal,[11],"2.85 fold enrichment (6-mer frequency, TF over GST control)"
same,binding signal,[12],"1.69 fold enrichment (6-mer frequency, TF over GST control)"
same,binding signal,[13],"2.31 fold enrichment (6-mer frequency, TF over GST control)"
same,binding signal,[14],"2.35 fold enrichment (6-mer frequency, TF over GST control)"
same,binding signal,[15],"2.38 fold enrichment (6-mer frequency, TF over GST control)"
same,binding signal,[16],"2.61 fold enrichment (6-mer frequency, TF over GST control)"
same,binding signal,[17],"2.33 fold enrichment (6-mer frequency, TF over GST control)"
same,binding signal,[18],"1.34 fold enrichment (6-mer frequency, TF over GST control)"
same,binding signal,[19],"2.62 fold enrichment (6-mer frequency, TF over GST control)"
